This excerpt belongs to a sample that is enriched for hits.
IMPase Li cell – membrane-permeable IMPase blocker, potentiated with lithium | Potency, µM (top dose mostly 59.4 µM), usual class: inhibitors | CHO-M1 cells, IP1 TR-FRET (IP-One), carbachol + lithium | 210,000 tested, 0.35% active;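 also: IP1 builds up when IMPase is blocked and the TR-FRET signal falls; nearly all actives have a fitted effect of over 50% in size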
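Concentration–response in CHO-M1 cells, lithium-potentiated; 30 min at 37C. IP1 detected by competitive TR-FRET after 10 min lysis at RT. Hill-fitted AC50.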
Tb PFK inh – blocks T. brucei phosphofructokinase; T. brucei PFK, ADP-Glo luminescence; Potency, µM (doses to about 57.5 µM), most hits filed as inhibitors; 330,000 tested, 0.17% active; AID 485367; also: nearly all actives have a fitted effect of over 60% in size
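ADP-Glo luminescence quantified ADP after 45 min at room temperature, with 1.25 nM T. brucei PFK, 0.1 mM ATP and 0.5 mM fructose-6-phosphate in pH 8.0 TEA buffer. qHTS titrations up to 57 µM; curves classified by quality.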
MBNL1 CUG block – blocks human MBNL1 binding to CUG repeat RNA. TR-FRET MBNL1-His/biotin-(CUG)12 binding, 665/545 ratio. AID 2675. Potency, µM (series often up to 57.5 µM), actives largely listed as inhibitors. 280,000 tested, 0.036% active; active = well fitted inhibition curve with a large enough effect in the signal ratio, with a control signal flat, not every such curve was filed as active; inconclusive = small, poorly fitted or top-dose-only effect, or effect the other way, or a change in a side signal; inactive = no such curve, though single readings can be large or run the other way; the % refers to the signal ratio
Target sequence (Q9NR56 whole entry, looked up): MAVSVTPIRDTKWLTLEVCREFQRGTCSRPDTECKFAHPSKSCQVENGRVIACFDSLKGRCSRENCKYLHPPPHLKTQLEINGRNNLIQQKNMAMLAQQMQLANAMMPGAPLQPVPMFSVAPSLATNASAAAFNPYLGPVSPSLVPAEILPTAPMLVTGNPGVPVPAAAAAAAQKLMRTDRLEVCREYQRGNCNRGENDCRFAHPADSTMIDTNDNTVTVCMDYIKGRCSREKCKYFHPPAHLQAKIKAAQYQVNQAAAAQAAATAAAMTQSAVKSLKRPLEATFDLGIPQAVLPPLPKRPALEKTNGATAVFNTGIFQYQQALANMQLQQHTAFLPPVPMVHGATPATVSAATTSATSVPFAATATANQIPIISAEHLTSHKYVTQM
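His-tagged MBNL1 binding to biotinylated (CUG)12 RNA was measured by TR-FRET using terbium anti-His antibody (0.055 ng/ul final) and streptavidin-XL665 (5 nM final). Compounds were titrated 92 nM to 58 uM; 60 min at room temperature.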
GoLoco inh red – RGS12 GoLoco-Gai1 interaction inhibition; P63096; Gai1:RGS12 GoLoco peptide FP, rhodamine, 10 min; Potency, µM (series often up to 61.6 µM), hits mostly inhibitors; 230,000 tested, 0.44% active; AID 880; active = well fitted inhibition curve with a large enough effect, not every such curve was filed as active; inactive = no such curve, though single readings can be large or run the other way; also: nearly all actives have a fitted effect of over 30% in size
Target sequence (P63096 whole entry, looked up): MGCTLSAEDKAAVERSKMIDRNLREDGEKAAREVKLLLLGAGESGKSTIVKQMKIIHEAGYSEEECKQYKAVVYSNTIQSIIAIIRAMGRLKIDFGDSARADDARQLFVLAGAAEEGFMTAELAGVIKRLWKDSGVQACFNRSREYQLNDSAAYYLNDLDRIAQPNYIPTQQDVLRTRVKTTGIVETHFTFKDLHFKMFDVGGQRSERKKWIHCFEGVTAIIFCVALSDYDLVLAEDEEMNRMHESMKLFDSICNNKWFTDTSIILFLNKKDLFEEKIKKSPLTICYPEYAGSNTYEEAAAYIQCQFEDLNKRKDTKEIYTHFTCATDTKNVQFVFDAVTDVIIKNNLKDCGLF
NPSR antagonist – antagonists of human neuropeptide S receptor cAMP signaling | Q6W5P4 | CHO-NPSR cells, cAMP TR-FRET, antagonist mode | Potency, µM (top dose mostly 38.3 µM), actives largely listed as inhibitors | 220,000 tested, 1% active | AID 1461; also: nearly all actives have a fitted effect of over 50% in size
Numbers stand for hits; i = inactive; ? = inconclusive; nt = no result shown; [ ] = another dose, or the depositor's remark. Unless noted, calls follow the shape of the dose curve; as a rule, active = well fitted curve in the direction sought with a large enough effect; inconclusive = small, poorly fitted or top-dose-only effect, or another doubt; inactive = no such curve, though single readings can be large; an effect the other way counts as inactive or inconclusive.

SMILES | IMPase Li cell | Tb PFK inh | MBNL1 CUG block | GoLoco inh red | NPSR antagonist
COc1cc2c3nnc(-c4ccccc4)c-3cn(Cc3ccccc3F)c2cc1OC | i | i | i | i | 10µM
CCN1C(=O)/C(=C2\C=Cc3cc(C)ccc3N2CC)OC1=S | i | i | i | i | i
CCOC(=O)[C@H]1[C@H]2COc3ccc(Cl)cc3[C@@H]2N2C(=O)CN(Cc3ccc(C)cc3)C(=O)[C@@]12C | nt | i | nt | nt | nt
Cn1c(NC2CCCCC2)cc(=O)n(C)c1=O | nt | i | i | nt | nt
CCOC(=O)C1C(C(=O)OC)=C(c2ccc(F)cc2)c2ccc(OC)cc2N1S(=O)(=O)C(F)(F)F (stereo not drawn) | i | nt | nt | i | nt
COC(=O)c1ccc(C(=O)OC)c(NC(=O)COC(=O)c2ccccc2OC)c1 | 11µM | i | i | i | i
CCCCN(C(=O)C1CCCO1)c1c(N)n(CCC)c(=O)[nH]c1=O (stereo not drawn) | nt | i | nt | nt | nt
COc1ccc2[nH]c(-c3ccc(F)cc3F)cc(=O)c2c1 | i | nt | nt | i | nt
CCN(CC)CCN1C(=O)C(O)=C(C(=O)c2cc3ccccc3o2)C1c1cccnc1 (stereo not drawn) | 10µM | i | i | i | ?
CN1C(=O)N(C)C2(c3ccccc3)NC(=O)NC12c1ccccc1 (stereo not drawn) | i | i | i | i | i
COc1ccc2[nH]c3c4c(ccc3c2c1)C(=O)C=CC4=O | nt | 12µM | i | 22µM | ?
O=c1[nH]n2c(=O)c3c([nH]c2c1N=Nc1cccc(Cl)c1)CCCC3 | i | i | i | i | 10µM
CCNc1ccc2noc3c2c1C(=O)c1ccccc1-3 | i | i | ? | 4µM | i
CCN1/C(=C2\C(=O)N(c3ccccc3)N=C2C)C=Cc2cc(C)ccc21 | i | i | ? | 3.5µM | i
COC(=O)CCS(=O)(=O)c1nc(-c2ccccc2)cc(C(F)(F)F)n1 | i | i | i | i | 10µM
CCCCCCCCCCCCCCCC(=O)NCC(COP(=O)([O-])OCC[N+](C)(C)C)OCC (stereo not drawn) | i | nt | nt | i | 10µM
Cc1ccc(S/C=C\C(=O)c2ccccc2)cc1 | i | i | i | i | 13µM
Cn1c(=S)[nH]c2c(c1=O)C(C)(C)Cc1ccccc1-2 | 1.4µM | i | nt | i | 6.3µM
CCC1OC23CCCCC2C(C#N)(C(=N)O3)C1(C#N)C#N (stereo not drawn) | i | i | ? | 35µM | i
Cn1c(=O)c(NCCc2ccccc2)c2c3c(cccc31)C(=O)c1ccccc1-2 | i | i | ? | 4.5µM | ?
CC(C)NC(=O)CSc1nc(-c2cccs2)cc(-c2ccccc2)c1C#N | ? | i | ? | i | 10µM
O=C1NC[C@H](c2ccccc2)N1 | i | nt | nt | i | nt
CCOC(=O)c1c(C)[nH]c(C(=O)OCC(=O)N2CCN(S(=O)(=O)c3ccc(C)cc3C)CC2)c1C | nt | i | nt | nt | nt
O=C(Nc1c(C(=O)Nc2cccc(F)c2)oc2ccccc12)c1ccc2c(c1)OCO2 | 14µM | i | ? | i | ?
CCCCCCCCCCCCCCCCCC(=O)NCC(COP(=O)([O-])OCC[N+](C)(C)C)OCC (stereo not drawn) | i | nt | nt | i | ?
SMILES | IMPase Li cell | Tb PFK inh | MBNL1 CUG block | GoLoco inh red | NPSR antagonist
CCc1ccc(S(=O)(=O)/N=C2/C=C(Sc3ncn[nH]3)C(=O)c3ccccc32)cc1 | i | i | ? | i | 10µM
COC(=O)C1C(=O)c2c([nH]c(C(=O)OCC3CCCO3)c2C)CC1C (stereo not drawn) | i | i | i | i | 13µM
CC(C)=CCSc1nnc([C@@H](NC(=O)OC(C)(C)C)C(C)C)o1 | i | i | i | i | i
CCOC(=O)Nc1nnc(-c2ccccc2OC)s1 | i | i | i | i | i
CC(C)c1ccc(/C=C(\c2nc3ccccc3[nH]2)S(=O)(=O)c2ccccc2)cc1 | i | i | i | i | ?
Cc1ccc(C(=O)/C=C\C(=O)c2ccc(C)cc2)cc1 | i | i | i | i | ?
O=S(=O)(/C(=C/c1ccc(C(F)(F)F)cc1)c1nc2ccccc2[nH]1)c1ccccc1 | i | i | i | i | 6.31µM
CC(C(=O)O)C1CCC2C3CC=C4CC(O)CC[C@@]4(C)C3CC[C@]12C (stereo partly drawn) | i | nt | nt | i | nt
O=C(CSc1nc(-c2ccccc2F)nc2nc[nH]c12)Nc1c(Cl)cc(Cl)cc1Cl | ? | i | i | i | 5µM
COc1cc(OC)nc(-n2ncc(Br)c(Br)c2=O)n1 | i | i | i[11.5 µM] | i | 6.3µM
Cc1noc(C)c1C(=O)N1CCC[C@@]2(CCN(C(=O)Nc3cccc(F)c3)C2)C1 | i | nt | nt | i | nt
COc1ccc(-c2cccc(C3CC=CC4C3C(=O)N(Cc3ccccc3)C4c3ccc4ccccc4c3)c2)cc1 (stereo not drawn) | nt | i | i | i | i
CC[C@@H](C)[C@H](NC(=O)OC(C)(C)C)c1nnc(S(=O)(=O)Cc2cc(C)ccc2C)o1 | nt | i | i | nt | 10µM
O=C(CCN1CCN(S(=O)(=O)c2ccc(Cl)cc2)CC1)Nc1ccc(F)cc1 | nt | i | i | nt | nt
S=C(Nc1ccc(CN2CCCCC2)cc1)Nc1cccc(Cl)c1Cl | nt | i | i | nt | nt
O=C1c2ccccc2-c2onc3ccc(NCc4ccco4)c1c23 | i | i | ? | 11µM | ?
CCn1c(C)[n+](CC)c2ccc(S(=O)(=O)NC)cc21 | i | i | i | i | i
COC(=O)CNc1n[nH]c(=S)[nH]c1=O | 11µM | i | ? | i | i
Cc1noc(C)c1C(=O)Nc1ccccc1N1CCCC1 | nt | i | nt | nt | nt
Cn1cccc1/C=C1\CC(C(C)(C)C)C/C(=C\c2cccn2C)C1=O (stereo not drawn) | i | i | i | i | 10µM
Nc1c(-c2ccccc2)cnc2c(-c3ccccc3)cnn12 | nt | i | i | nt | nt
COc1ccc(/C=C/C(=O)c2ccc(Cl)s2)cc1O | i | i | ? | i | ?
Cc1cccc2cc(CN(Cc3ccco3)C(c3nnnn3CCc3ccccc3)C(C)C)c(=O)[nH]c12 (stereo not drawn) | i | i | ? | i | 13µM
Cc1nc(SC2CCOC2=O)c2c(C)c(C)sc2n1 (stereo not drawn) | 7.1µM | i | i | i | i
CCOC(=O)C(c1ccc(OC)c(OC)c1)C1c2ccccc2C=C(C)N1C(=O)OC (stereo not drawn) | i | nt | nt | i[14.2 µM] | nt
SMILES | IMPase Li cell | Tb PFK inh | MBNL1 CUG block | GoLoco inh red | NPSR antagonist
Cc1cc(C)c(OCC(=O)Nc2ccc3c(c2)OCO3)cc1C | 10µM | i | i | i | i
CC(C)[C@H](NC(=O)c1ccccc1Cl)C(=O)OCc1cc(=O)n2cc(Br)ccc2n1 | 11µM | i | ? | i | i
COc1ccc(NC(=S)NC(NC(=O)c2cccc(Cl)c2)C(Cl)(Cl)Cl)c([N+](=O)[O-])c1 (stereo not drawn) | i | i | ? | i | 10µM
O=C1CC(c2ccco2)Cc2c1cnn2-c1nc2ccccc2s1 (stereo not drawn) | 13µM | i | nt | i | ?
O=C(O)CCS(=O)(=O)c1nc(-c2cccs2)cc(C(F)(F)F)n1 | i | i | i | i | i
CCc1nnc(NC(=O)CSc2nc(-c3ccccc3)cc(-c3ccc(OC)cc3)c2C#N)s1 | i | i | nt | i | 7.94µM
